# Legend:
# [1] = tested on: HCC1937; assay: relative cell viability, compound alone, vs DMSO (fraction of DMSO control); higher = less growth inhibition; details: 72 h
# [2] = tested on: MDA-MB-231; assay: as above; details: 72 h
# 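Also: viability read out with the CCK-8 kit in 96-well plates, screening a set of 303 compounds acting on lipid metabolism targets.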
SMILES,relative cell viability [1],relative cell viability [2]
N#Cc1c(O)c2c(-c3ccc(-c4ccccc4O)cc3)csc2[nH]c1=O,0.719,0.907
CCCCCCCCCCCCCCCC(=O)NCCO [Palmidrol],1.39,1.13
O=C(Nc1cnccc1Cl)N1CCN(Cc2ccc3c(c2)OC(F)(F)O3)CC1,0.747,0.771
CC1=C(/C=C/C(C)=C/C=C/C(C)=C/C=C/C=C(C)/C=C/C=C(C)/C=C/C2=C(C)C(=O)[C@@H](O)CC2(C)C)C(C)(C)C[C@H](O)C1=O [Astaxanthin],1.01,1.13
Cc1cccc(Nc2cc(Cl)nc(SCC(=O)O)n2)c1C [Pirinixic Acid],0.824,0.88
CC(C)(Oc1ccc(Cl)cc1)C(=O)O [Clofibric acid],1.24,0.825
O=C(OC(C(F)(F)F)C(F)(F)F)N1CCC(C(O)(c2ccc3c(c2)OCO3)c2ccc3c(c2)OCO3)CC1,1.06,0.855
O=C(CCCCCCCC(=O)NCCO)NCCO [Adelmidrol],1.16,1.04
COc1ccc2c(c1)CCC1C2CCC2(C)C(NCCCCCCN3C(=O)C=CC3=O)CCC12 (stereo unspecified),0.699,0.806
CCCCCCS(=O)(=O)NC(=O)c1ccc(CSCc2ccc(-c3ccccc3)cc2)cc1,0.938,0.91
Cc1c(C(=O)NN2CCCCC2)nn(-c2ccc(Cl)cc2Cl)c1-c1ccc(Cl)cc1 [Rimonabant],0.936,0.817
O=S(=O)(c1ccccc1)N(CC(F)(F)F)c1ccc(C(O)(C(F)(F)F)C(F)(F)F)cc1,0.957,1.23
CC(C)c1nc(N(C)S(C)(=O)=O)nc(-c2ccc(F)cc2)c1/C=C/[C@@H](O)C[C@@H](O)CC(=O)O [Rosuvastatin],0.633,0.871

# From the supplement of paper PMC9492666
